SENP8 block-1 = inhibitors of human SENP8 protease; Q96LD8; recombinant SENP8, Nedd8 substrate fluorescence; inhibition, % at 20 µM; hit rate 0.64% among 360,000; in the data active means inhibition mostly above about 40%, no sharp cut-off; inactive means mostly below about 27%
Target sequence (Q96LD8 whole entry, looked up): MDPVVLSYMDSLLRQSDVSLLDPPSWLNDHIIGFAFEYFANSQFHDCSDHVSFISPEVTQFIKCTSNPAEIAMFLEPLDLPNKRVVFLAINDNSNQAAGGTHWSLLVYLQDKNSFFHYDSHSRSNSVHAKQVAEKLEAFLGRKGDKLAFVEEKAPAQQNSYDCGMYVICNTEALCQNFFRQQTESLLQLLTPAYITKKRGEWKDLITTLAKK
SENP7 block = SENP7 protease inhibition; Q9BQF6; recombinant SENP7, Z-RLRGG-aminoluciferin luminescence, 40 min; inhibition, % at 5 µM; hit rate 1.5% among 330,000;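 active means inhibition above about 50% at the single test dose, limit read from the data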;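 further: plate controls were DMSO with enzyme for no effect and no enzyme buffer wells for full effect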
Platelet DG rel = modulates dense granule release in human platelets | human platelet-rich plasma, SFLLRN dense granule ATP release, luminescence | inhibition, %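 (compounds screened at 7.5 µM in platelet-rich plasma)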 | hit rate 0.22% among 300,000;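 active means mean replicate score, as percent of positive control, at or above 50; inconclusive means mean below 50 but at least one replicate at or above 50; inactive means mean and every replicate below 50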
SENP6 inh = SENP6 protease inhibition. Recombinant SENP6 catalytic domain, aminoluciferin luminescence. inhibition, % at 10 µM. hit rate 1.8% among 330,000. AID 2599;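 active means inhibition above about 50% at the single tested dose, limit read from the data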;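 further: plate controls were DMSO wells with enzyme for no effect and DMSO wells lacking enzyme for full effect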
SENP8 block-2 = blocks the human protease SENP8; purified SENP8, Z-RLRGG-aminoluciferin cleavage, luminescence; inhibition, % at 10 µM; hit rate 1.2% among 330,000; in the data active means inhibition above about 50%
SENP8 confirm = human SENP8 inhibition, confirmed; inhibition, % at 12.5 µM; hit rate 40% among 6,200; shares compounds with SENP7 block; Recombinant SENP8, Z-RLRGG-aminoluciferin luminescence, 60 min;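 active means mean inhibition across replicates above about 50%, limit read from the data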
SENP6 confirm = confirmation of human SENP6 protease inhibitors. recombinant SENP6, Z-RLRGG-aminoluciferin luminescence. shares compounds with SENP7 block. AID 488915. hit rate 58% among 6,200. inhibition, % at 12.5 µM
SENP7 confirm = human SENP7 inhibition, confirmed; shares compounds with SENP7 block; recombinant SENP7, Z-RLRGG-aminoluciferin luminescence, 40 min; inhibition, % at 12.5 µM; hit rate 69% among 6,200; AID 488917
Casp3 select = inhibits human caspase-3 in SENP selectivity test | shares compounds with SENP7 block | purified caspase-3, Z-DEVD-aminoluciferin luminescence, 60 min | inhibition, % at 12.5 µM | hit rate 60% among 6,200;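 active means mean inhibition above about 50%, limit read from the data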;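 further: plate controls were enzyme with DMSO for no effect and wells without caspase-3 for full effect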
Target sequence (P42574 28-227 limits assumed): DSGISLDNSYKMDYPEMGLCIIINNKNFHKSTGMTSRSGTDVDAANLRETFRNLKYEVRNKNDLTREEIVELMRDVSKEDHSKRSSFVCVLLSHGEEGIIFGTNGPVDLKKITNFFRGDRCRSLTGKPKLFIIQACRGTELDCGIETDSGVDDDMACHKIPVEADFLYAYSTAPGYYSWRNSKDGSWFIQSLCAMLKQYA
SENP luc ctr = counter-screen for SENP inhibitors: luminescence interference. shares compounds with SENP7 block. Pre-incubated SENP8/Z-RLRGG-aminoluciferin, luciferase luminescence interference. inhibition, % at 12.5 µM. hit rate 39% among 6,200;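 active means mean inhibition above about 50% when retested at one dose, limit read from the data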;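 further: plate controls were DMSO wells with completed reaction for no effect and substrate without enzyme for full effect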
Numbers without * were called inactive; i = inactive; ? = inconclusive; nt = not tested or not shown. Most compounds without a hit are left out; they make up all but 2.4% or so of the library.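 How the source made its calls, unless noted: active means mean inhibition above about 50% in the one-dose retest (limit read from the data); inactive means the rest.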

SMILES	SENP8 block-1	SENP7 block	Platelet DG rel	SENP6 inh	SENP8 block-2	SENP8 confirm	SENP6 confirm	SENP7 confirm	Casp3 select	SENP luc ctr
Cc1c(C(=O)N(C)Cc2ccc(OC(F)F)cc2)oc2ccccc12	0	-11	-14	-7	-7	nt	nt	nt	nt	nt
Fc1ccc(OCc2cc(-c3ccccc3)no2)cc1	-1	20	1	5	1	nt	nt	nt	nt	nt
CCNc1nc(NOC)nc(OCC#N)n1	15	15	6	5	3	nt	nt	nt	nt	nt
CCCc1nc2cc(C)c(Br)c(C)n2c1Cc1ccsc1	-2	nt	nt	nt	nt	nt	nt	nt	nt	nt
CCN(CC)C(=O)Oc1ccc2c(=O)c(-c3ccccc3)coc2c1	0	71*	23	81*	54*	18	25	54*	57*	21
O=C(CN1CCN(S(=O)(=O)N2CCOCC2)CC1)Nc1cc(Cl)ccc1Cl	9	2	6	-6	-7	nt	nt	nt	nt	nt
Cc1ccc(C(=O)Nc2ccc3c(c2)OCO3)cc1	21	3	9	69*	50	68*	68*	90*	83*	20
Oc1ccc(Br)cc1C1Nc2ccccc2S1 (configuration not stated)	-291	79*	1	35	38	-21	-10	-4	9	-2
COc1ccc(/C=C2\OC(=O)c3c(OC)cccc32)cc1OC	-487	45	4	62*	47	3	12	84*	61*	14
N/C(=N\S(=O)(=O)c1cccs1)c1ccccc1	10	-2	1	-4	-5	nt	nt	nt	nt	nt
COC(=O)c1nn(-c2ccc3c(c2)OCO3)cc1O	-265	79*	5	72*	48	67*	64*	90*	91*	72*
O=C(CSc1nncc2ccccc12)N1CCCCC1	35	1	-1	15	-2	nt	nt	nt	nt	nt
O=C(C1CCCN(Cc2ccc([N+](=O)[O-])cc2)C1)N1CCCCC1 (configuration not stated)	24	0	-1	-23	4	nt	nt	nt	nt	nt
COc1ccc(C(=O)/C=C/c2ccc(O)cc2)cc1	-62	62*	33	48	51*	9	57*	76*	11	89*
COc1ccc(C=CC(=O)c2ccc([N+](=O)[O-])cc2)cc1	5	nt	nt	nt	nt	nt	nt	nt	nt	nt
CCC1CCCCN1CCCNC(=O)Cn1c2ccccc2c2nc(=O)cc(C)n21 (configuration not stated)	-21	5	3	16	-1	nt	nt	nt	nt	nt
Cc1cc(C)c(S(=O)(=O)/N=C2/C=C(SCC(=O)O)C(=O)c3ccccc32)cc1C	54*	18	nt	62*	28	15	36	5	-1	-6
Cc1noc(/C=C/c2ccccn2)c1[N+](=O)[O-]	0	-2	1	10	-4	nt	nt	nt	nt	nt
Cc1ccccc1-c1nc(CS(=O)(=O)CC(=O)NCCCN2CC(C)CC(C)C2)c(C)o1 (configuration not stated)	14	13	0	-4	-8	nt	nt	nt	nt	nt
Cc1cccc(NC(=O)c2ccc3c(c2)OCCO3)n1	8	83*	15	78*	59*	12	75*	92*	89*	76*
N/C(=N\OC(=O)c1ccc(F)cc1)c1nonc1N	26	98*	3	96*	94*	98*	98*	102*	98*	87*
O=C(Nc1ccccc1)c1ccc(OC(=O)c2ccccc2)cc1	5	81*	16	54*	13	4	8	12	9	0
COc1ccc(C2=NN(C(=O)CSc3nccn3C)C(c3ccco3)C2)cc1 (configuration not stated)	4	0	nt	-8	-3	nt	nt	nt	nt	nt
CCCN(CC1CC1)c1nc(N)c2c(N)nc(OC)cc2c1C#N	-499	4	-24	82*	80*	7	12	2	-5	-16
Cc1cc(O)c(C=Nc2ccc(N3CCOCC3)cc2)c(C)c1Cl	22	82*	-2	57*	38	10	11	8	28	3
SMILES	SENP8 block-1	SENP7 block	Platelet DG rel	SENP6 inh	SENP8 block-2	SENP8 confirm	SENP6 confirm	SENP7 confirm	Casp3 select	SENP luc ctr
COc1ccc(-n2sc3ccc(F)cc3c2=O)cc1	21	79*	nt	91*	91*	96*	95*	102*	96*	92*
Cc1[nH]n(-c2ccccc2)c(=O)c1N=Nc1ccccc1	26	-7	-8	-2	-12	nt	nt	nt	nt	nt
COc1ccc(-n2nnnc2SCC(=O)Nc2nnc(C)s2)cc1OC	4	95*	17	0	-4	-24	-16	-7	-8	-5
COc1ccc(C2C(=O)c3ccccc3C2=O)cc1	-19	12	8	57*	62*	-8	67*	91*	84*	62*
C/C(CC(=O)Nc1cccc(Cl)c1Cl)=N\NC(=O)c1ccccc1N	-414	0	9	-16	-10	nt	nt	nt	nt	nt
CCN(CC)c1ccc(C=C2SC(=S)NC2=O)cc1	38	nt	nt	nt	nt	nt	nt	nt	nt	nt
CSc1ccc(/C=C/c2ccc3cccc(O)c3n2)cc1	-282	36	13	66*	42	65*	90*	100*	91*	53*
COc1ccc(NC(=O)Nc2cccnc2)cc1	16	-3	8	4	-2	nt	nt	nt	nt	nt
Cc1cc(C(=O)Nc2cccc(C(=O)O)c2)c(C)o1	13	84*	6	90*	68*	-8	81*	98*	49	88*
Cc1ccccc1-c1nnc(-c2cccc3ccccc23)o1	i	nt	nt	nt	nt	nt	nt	nt	nt	nt
O=C1C(=Cc2cccs2)C(=O)c2ccccc21	10	12	-5	31	10	nt	nt	nt	nt	nt
O=c1c(-c2ccc(F)cc2)coc2cc(O)ccc12	-236	-17	19	86*	82*	90*	90*	99*	94*	90*
COc1ccc(-c2nc(-c3cccnc3)no2)cc1OC	-14	24	-6	11	5	nt	nt	nt	nt	nt
O=c1[nH]c2ccccc2nc1/C=C/c1ccccc1	-395	56*	4	10	56*	14	27	49	42	16
CCC(CC)NC(=O)Nc1ccccc1C(F)(F)F	11	6	6	5	2	nt	nt	nt	nt	nt
Cc1cnc(NC(=O)COc2ccccc2Cl)s1	13	92*	27	90*	77*	66*	91*	99*	90*	30
COc1ccc(NC(=S)Nc2cccc3ccccc23)cc1OC	-376	63*	-7	88*	77*	4	11	4	1	3

Bioassay records as filed in PubChem BioAssay.
